Measured values as given in PubChem BioAssay.
Active and inactive are the calls of the source.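 How the source made its calls, unless noted: active means compounds that lower survival of HCT116 colon cancer cells in the luminescence readout, no numeric limit stated; inactive means the rest.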

Assays:
[1] = Wnt pathway potentiators raising nuclear beta-catenin – imaging, WNT3A-conditioned medium, mouse C2C12, NPC library, primary screen (AID 1117326; in the data active means nuclear beta-catenin stimulation mostly above about 4.2%, no sharp cut-off; inactive means mostly below about 10%; further: reference of the scale not given here); settings: stronger effect = higher value
[2] = stimulators of insulin release from INS-1E, primary screen, cell-based, 5 mM glucose, NPC library (AID 1117329;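 active means compound raises insulin release from rat beta cells at 5 mM glucose, no numeric limit stated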; further: reference of the scale not given here); settings: rat INS-1E insulin secretion, at 10 µM, stronger effect = higher value
[3] = growth inhibition of GSK3B-pretreated HCT116 cells – cell-based, CellTiter-Glo, 0.2 to 20 µM (AID 1117336;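 active means compounds lowering colon cancer cell viability after pretreatment blocking the GSK3B kinase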); settings: HCT116 viability after GSK3B inhibitor, at 20 µM, stronger effect = higher value
[4] = inhibition of endothelial tube formation, primary screen, imaging, VEGF stimulated, CD31 staining, tube area, NPC library (AID 1117340;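 active means compound that reduces growth-factor-driven endothelial tube area in a mixed cell culture, no cutoff stated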); settings: VEGF-stimulated ADSC/ECFC co-culture, at 10 µM, stronger effect = higher value
[5] = GLP1 release stimulators, primary, NCI-H716, NPC library (AID 1117341;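 active means compound raises GLP1 secretion from the human gut endocrine cells, with no numeric limit stated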; further: reference of the scale not given here); settings: NCI-H716 cells, at 10 µM, stronger effect = higher value
[6] = HCT116 colon cancer cell growth inhibition, primary screen, CellTiter-Glo luminescence, NPC library (AID 1117342); settings: at 20 µM (top of the series)
[7] = reduced SW480 viability measured with CellTiter-Glo, NPC library, primary (AID 1117343;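 active means compounds that lower viability of the colon cancer cells in the luminescence readout, with no numeric limit stated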); settings: CellTiter-Glo luminescence; at 20 µM (top of the series)
[8] = NPC library primary testing for decreased DLD-1 cell viability via CellTiter-Glo (AID 1117346;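 active means compounds that lower survival of DLD-1 colon cancer cells in the luminescence readout, no cutoff given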); settings: DLD-1 viability, CellTiter-Glo luminescence; at 20 µM (top of the series)

| Structure (SMILES) | nuclear beta-catenin stimulation ([1]; at 10 µM) | nuclear beta-catenin stimulation ([1]; stimulation, at 2 µM) | insulin secretion stimulation [2] | viability decrease [3] | tube area decrease [4] | GLP1 secretion stimulation [5] | inhibition of viability [6] | viability decrease (inhibition) [7] | viability decrease (inhibition) [8] |
| --- | --- | --- | --- | --- | --- | --- | --- | --- | --- |
| CCN(CC)CC(=O)Oc1ccc(NC(C)=O)cc1 | -0.5% (inactive) | 6.1% | -0.7% (inactive) | 0.8% (inactive) | -10.3% (inactive) | -0.7% (inactive) | 1.8% (inactive) | 2.2% (inactive) | -9.7% (inactive) |
| CCOC(=O)N1CCC(n2c(=O)[nH]c3cc(Cl)ccc32)CC1 | -2.8% (inactive) | -0.2% | -5.2% (inactive) | 15.6% (inactive) | 14.4% (inactive) | -8.8% (inactive) | 49.4% (inactive) | 19.8% (inactive) | 0.5% (inactive) |
| CC(C)(C)NCC(O)COc1ccc(NC(=O)NC2CCCCC2)cc1 (stereo unspecified) | 1.2% (inactive) | -0.1% | 1.65% (inactive) | -5.2% (inactive) | 9.5% (inactive) | 2% (inactive) | -0.2% (inactive) | -5.6% (inactive) | -1.8% (inactive) |
| CCN(CC)CCOc1ccc(C(O)(Cc2ccc(Cl)cc2)c2ccc(C)cc2)cc1 (stereo unspecified) | 8.8% (inactive) | 1.9% | 0.1% (inactive) | 101% (active) | 107% (active) | 31.5% (active) | 102% (active) | 122% (active) | 101% (active) |
| Cc1ccc(-c2ccccc2C#N)cc1 | 1.4% (inactive) | 6.2% | 0.25% (inactive) | 3.2% (inactive) | -5.1% (inactive) | 2.4% (inactive) | -1.3% (inactive) | -24.5% (inactive) | -11% (inactive) |
| COc1cc(C=C2CCC/C(=C\c3ccc(O)c(OC)c3)C2=O)ccc1O | 118% (active) | 4.1% | 11.1% (inactive) | 99.1% (active) | 106% (active) | -3% (inactive) | 99.5% (active) | 103% (active) | 101% (active) |
| CO/N=C(/C(=O)N[C@@H]1C(=O)N2C(C(=O)O)=C(Cn3nnc(C)n3)CS[C@H]12)c1csc(N)n1 | -0.1% (inactive) | -1% | 3.2% (inactive) | 2.9% (inactive) | 13.4% (inactive) | 0.9% (inactive) | -1.5% (inactive) | 10.8% (inactive) | 1% (inactive) |
| NC[C@@H]1O[C@H](O[C@H]2[C@H](O)[C@H](O[C@H]3[C@@H](O)[C@H](N)C[C@H](N)[C@H]3O[C@H]3O[C@H](CN)[C@H](O)[C@H](O)[C@H]3N)O[C@@H]2CO)[C@@H](N)[C@@H](O)[C@@H]1O | -0.3% (inactive) | 0.4% | 3.2% (inactive) | -8.9% (inactive) | -22.4% (inactive) | 63.5% (active) | 9% (inactive) | 31.1% (inactive) | 5% (active) |
| CCOC(=O)Oc1ccc(CCNC(=O)[C@H](CCSC)NC(C)=O)cc1OC(=O)OCC | -0.7% (inactive) | 1.3% | -1.6% (inactive) | 41% (inactive) | 1.3% (inactive) | -1.1% (inactive) | 2.33% (inactive) | 14.7% (inactive) | 18.4% (inactive) |
| O=P(O)(O)C(O)(Cc1cnc2ccccn12)P(=O)(O)O | -0.5% (inactive) | 1.4% | -0.3% (inactive) | 2.2% (inactive) | 7.8% (inactive) | 4.3% (inactive) | 13.5% (active) | 3.6% (inactive) | 9.7% (inactive) |
| Cn1c(O)c(N=NC(N)=S)c2ccccc21 | 2.5% (inactive) | 3.1% | 2% (inactive) | 13.8% (inactive) | 28.1% (inactive) | -3.5% (inactive) | 39.9% (inactive) | 30.4% (inactive) | 12.2% (inactive) |
| NS(=O)(=O)c1cc2c(cc1Cl)CN(C1CCCCC1)C2=O | -0.9% (inactive) | -0.3% | -0.2% (inactive) | -0.4% (inactive) | -3.4% (inactive) | 1.4% (inactive) | -2.17% (inactive) | -0.2% (inactive) | -3.8% (inactive) |
| Cc1ccc(S(=O)(=O)NC(=O)NC2CCCCCCC2)cc1 | -0.3% (inactive) | 0.1% | 18.5% (inactive) | 11.2% (inactive) | 14.5% (inactive) | 3.1% (inactive) | -9.1% (inactive) | 36.4% (inactive) | 12.9% (inactive) |
| Nc1ccc([N+](=O)[O-])c(C(F)(F)F)c1 | 0.5% (inactive) | -1% | 0.2% (inactive) | 13.2% (inactive) | 1.1% (inactive) | -0.8% (inactive) | 26.5% (inactive) | -16.7% (inactive) | 18.5% (inactive) |
| c1ccc(OCc2ccc(CCCN3CCOCC3)cc2)cc1 | -1% (inactive) | 0.3% | 4.5% (inactive) | 32.1% (inactive) | 14% (inactive) | -0.1% (inactive) | 54.5% (active) | 34.7% (active) | 19.4% (inactive) |
| COC(=O)CCC(=O)CN | -1.5% (inactive) | 0.1% | 0.4% (inactive) | 0.2% (inactive) | -14.2% (inactive) | -0.4% (inactive) | 11.6% (inactive) | 24.2% (inactive) | 18.4% (inactive) |
| CCCCC(=O)O[C@H]1CC[C@H]2[C@@H]3CCc4cc(O)ccc4[C@@H]3CC[C@]12C | -0.4% (inactive) | -0.3% | 1.2% (inactive) | 99.1% (active) | 108% (active) | -4.2% (inactive) | 91.3% (active) | 103% (active) | 74.4% (active) |
| NCCNc1ccc(NCCN)c2c1C(=O)c1ccncc1C2=O | 22.6% (inactive) | 8.9% | -0.4% (inactive) | 67.3% (active) | 91.4% (active) | -4.8% (inactive) | 47% (inactive) | 1.2% (inactive) | 14.7% (inactive) |
| CCOC(=O)C(O)c1ccccc1 (stereo unspecified) | 1.9% (inactive) | 9.6% | 0% (inactive) | -1.8% (inactive) | -9.7% (inactive) | 0.1% (inactive) | 1.4% (inactive) | -10% (inactive) | -2.3% (inactive) |
| CCCCCCCCCCCCCC[N+](C)(C)Cc1ccccc1 | 55% (active) | -0.7% | 3.5% (inactive) | 99.5% (active) | 109% (active) | -0.6% (inactive) | 99.2% (active) | 101% (active) | 102% (active) |
| Cc1onc(-c2c(F)cccc2Cl)c1C(=O)Cl | -0.1% (inactive) | 0.5% | 1.1% (inactive) | -3.1% (inactive) | -12.5% (inactive) | -1.4% (inactive) | 0.4% (inactive) | -2.6% (inactive) | 2.8% (inactive) |
| Nc1ccc(/C=C/c2ccc(N)cc2S(=O)(=O)O)c(S(=O)(=O)O)c1 | 0.5% (inactive) | 0.9% | 0.1% (inactive) | -4.75% (inactive) | -11.3% (inactive) | -0.8% (inactive) | -10.1% (inactive) | 13% (active) | -4.05% (inactive) |
| O=C(O)[C@@H]1CCCN1 | 0.9% (inactive) | 1.2% | 1.6% (inactive) | 2.9% (inactive) | -4% (inactive) | -1.7% (inactive) | 36.6% (inactive) | 42.8% (inactive) | 57.9% (active) |
| COc1ccc([C@@H]2CC(=O)c3c(O)cc(O[C@@H]4O[C@H](CO[C@@H]5O[C@@H](C)[C@H](O)[C@@H](O)[C@@H]5O)[C@@H](O)[C@H](O)[C@@H]4O)cc3O2)cc1O | 1.6% (inactive) | 2.4% | -0.9% (inactive) | -10.2% (inactive) | -4.7% (inactive) | -1% (inactive) | -1.6% (inactive) | -2.4% (inactive) | 41.4% (inactive) |
| CCOC(=O)[C@H](CCc1ccccc1)N[C@@H](C)C(=O)N(CC(=O)O)C1Cc2ccccc2C1 | 1% (inactive) | 0.4% | 1.15% (inactive) | -0.3% (inactive) | 4.9% (inactive) | 3.1% (inactive) | 10.2% (inactive) | -7.1% (inactive) | -2.9% (inactive) |
| CCCCNC(=O)NS(=O)(=O)c1ccc(N)cc1 | 1.6% (inactive) | 0.7% | 0.4% (inactive) | 2.75% (inactive) | -10.5% (inactive) | 1.9% (inactive) | 1.4% (inactive) | 27.3% (inactive) | 8.7% (inactive) |
| CN1CCN(CCC(=O)N2c3ccccc3Sc3ccc(C(F)(F)F)cc32)CC1 | 2.3% (inactive) | 2.1% | 16.1% (inactive) | 72.7% (active) | 19.7% (inactive) | 11.5% (inactive) | 60% (active) | 117% (active) | 57.8% (active) |
| CCN(CC)C(=O)C1CN2CCc3cc(OC)c(OC)cc3C2CC1OC(C)=O (stereo unspecified) | -1.5% (inactive) | 1.3% | 3.5% (inactive) | -0.1% (inactive) | 1.2% (inactive) | 10.9% (inactive) | 17.1% (inactive) | 6.1% (inactive) | -4.5% (inactive) |
| CC(CC(C#N)(c1ccccc1)C(C)C)N(C)C (stereo unspecified) | 2.7% (inactive) | 0.9% | 3.4% (inactive) | -53.4% (inactive) | 1.3% (inactive) | 0.5% (inactive) | -4.77% (inactive) | 14.5% (inactive) | -20% (inactive) |
